IL1B secr inh: inflammasome signaling inhibition, IL-1 beta readout; THP-1 LPS/ATP IL-1B secretion, AlphaLISA, 16 h; stronger effect = lower value; activity change, % at 57.5 µM; 360,000 compounds, 4.7% hits; in the data active = activity change below about -50%; inconclusive = mostly about -30% to -49%
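THP-1 cells pretreated 1 hr with compounds (up to 57.5 uM final), then stimulated with LPS (250 ng/mL final) plus ATP (1.25 mM final); secreted IL-1B measured by AlphaLISA after 16 hr, decreased signal indicating inhibition.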
DT40 TDP1 CPT: DT40-hTDP1 cell growth loss with CPT | 420,000 compounds, 12% hits | Potency, µM (top dose mostly 46.2 µM), usual class: inhibitors | chicken DT40 Tdp1-/-;hTDP1 cells + 20 nM CPT, ATP luminescence, 48 h; also: nearly all actives have a fitted effect of over 55% in size
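Chicken DT40 Tdp1-/- cells stably complemented with human TDP1 were seeded at 400 cells/well in medium containing 20 nM camptothecin, exposed to pin-transferred compounds, and grown at 37 °C for at least 48 hr. Viability was read as ATP luminescence.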
ELG1 repair inh: inhibitors of ELG1-dependent DNA repair in HEK293T cells | HEK293T ELG1-luciferase reporter, luminescence, 16 h; DNA damage induced by 5-fluorouridine | Potency, µM (doses to about 46.1 µM), hits mostly inhibitors | 330,000 compounds, 2.3% hits | AID 504467; also: nearly all actives have a fitted effect of over 55% in size
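HEK293T cells expressing luciferase-tagged ELG1 (2,000/well) received 5-Fluorouridine plus compound or DMSO for 16 hr at 37 °C. Luciferase was read by ONE-Glo luminescence after 30 min at room temperature.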
HT1080 IDH1KD tx: toxicity to HT-1080 IDH1 knockdown cells (counter line). HT-1080 IDH1 knockdown viability, ATP luminescence, 48 h. Potency, µM (top dose mostly 46.1 µM), usual class: cytotoxic. 360,000 compounds, 2% hits. AID 686971
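After a 2 h attachment period, IDH1KD HT-1080 cells took pin-transferred compound for 48 h at 37 °C; ATP-based luminescence after 10 min room-temperature reagent incubation reported viability.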
HT1080NT lethal: kills 2HG-producing HT-1080-NT fibrosarcoma cells | 360,000 compounds, 1.6% hits | HT-1080-NT fibrosarcoma viability, CellTiter-Glo ATP luminescence, 48 h | Potency, µM (top dose mostly 46.1 µM), usual class: cytotoxic;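 also: NT is the 2HG producing partner of a matched IDH1 knockdown line; nearly all actives have a fitted effect of over 55% in size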
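Luminescent CellTiter-Glo readout after 48 hours of compound exposure at 37 degrees C defined viability of HT-1080-NT cells. Activity was normalized to DMSO wells and cell-free media wells; concentration-response curves were fitted and assigned curve classes.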
DT40 TDP1 no CPT: qHTS for Inhibitors of human tyrosyl-DNA phosphodiesterase 1 (TDP1): qHTS in cells in absence of CPT; DT40 Tdp1-/- hTDP1 cells, no CPT, ATP luminescence, 48 h; Potency, µM (highest dose often 46.2 µM), most hits filed as inhibitors; 420,000 compounds, 15% hits; AID 686978, 2013; also: nearly all actives have a fitted effect of over 55% in size
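Camptothecin absent (DMSO only). Human TDP1-complemented DT40 knockout cells, 400 cells/well, 37 °C for minimum 48 hr; ATP measured via CellTiter-Glo, 30 min dark incubation, luminescence.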
Hits are given with their value; 0 = inactive; ? = inconclusive; - = no result given; [ ] = remark or other dose. This is a sample that favours compounds with a hit; in the whole collection about 19% have one here. Unless noted, calls follow the shape of the dose curve; as a rule, active = well fitted curve in the direction sought with a large enough effect; inconclusive = small, poorly fitted or top-dose-only effect, or another doubt; inactive = no such curve, though single readings can be large; an effect the other way counts as inactive or inconclusive.

SMILES	IL1B secr inh	DT40 TDP1 CPT	ELG1 repair inh	HT1080 IDH1KD tx	HT1080NT lethal	DT40 TDP1 no CPT
Cc1cc(C)n2nnnc2n1	0	0	0	0	0	0
CC1=C(C(=O)Nc2ccc(CC(=O)NCc3ccc(OC(C)C)cc3)cc2)SCCO1	0	0.16µM	?	?	?	0.18µM
C=CCn1c(C)cc(C(=O)COC(=O)c2ccc(N)c([N+](=O)[O-])c2)c1C	0	18.4µM	?	0	0	16.4µM
COc1ccc(-c2cc(C(F)(F)F)n3nc(C)c(-c4ccccc4)c3n2)cc1OC	-	0	-	-	-	0
CCOC(=O)C1=CCC(c2ccco2)N(S(=O)(=O)c2ccc(C)cc2)C1 (stereo unspecified)	0	?	-	0	0	?
CCOC(=O)c1oc2cccc(OCC(O)CNC(C)C)c2c1C (stereo unspecified)	-50.1	20.6µM	0	?	?	?
CCCS(=O)(=O)NC(=O)C1(C)CCN(C(=O)c2ccccc2OC)C1 (stereo unspecified)	0	0	-	0	0	0
COc1ccc2c(C(=O)CCl)c[nH]c2c1	0	2.6µM	?	?	?	3.3µM
Cc1cc(C(=O)N(C)Cc2c(F)cccc2Cl)c2ccccc2n1	0	?	0	0	0	?
O=C(NCc1ccccc1F)C1CC(=O)N(Cc2ccco2)C1 (stereo unspecified)	0	0	-	0	0	0
c1cncc(OC2CCN(Cc3ccc4c(c3)CN(Cc3ccc5c(c3)OCO5)CCO4)CC2)c1	-	0[9.04 µM]	-	-	-	?
CC1=C(C(=O)OCc2ccccc2)C(c2cccnc2)n2ncnc2N1 (stereo unspecified)	0	18µM	0	0	0	15µM
N#CC(C#N)=C1c2cc(S(N)(=O)=O)ccc2-c2ccc(S(N)(=O)=O)cc21	0	16µM	0	0	0	21µM
O=[N+]([O-])c1ccc(NCCCNS(=O)(=O)c2ccc(Cl)cc2)c(Cl)c1	0	21µM	0	0	0	21µM
CCN(CC)CCn1c2c(c(SCC(=O)Nc3ccc(C)c(F)c3)nc1=O)CCCC2	?	?	0	0	0	?
COc1ccccc1NC(=O)Nc1nc(CC(=O)NCc2cccnc2)cs1	0	?	0	0	0	0
O=C(CCNC(=O)N1CC(=O)Nc2ccccc21)NCc1ccccc1Cl	0	?	-	0	0	13µM
CCOC(=O)C1=C(C)NC(C)=C(C(=O)OCC)C1C(=O)OCC(=O)N(C)C	0	0	0	0	?	0
Cc1cccc(Nc2nc(N)nc(CCl)n2)c1	-105.6	13µM	?	?	3.66µM	20.6µM
CCCC(NC(C)C(=O)N1C(C(=O)O)CC2CCCCC21)C(=O)OCC (stereo unspecified)	-	0	-	-	-	0
Clc1ccc(CN2CCN(c3ncnc4scc(-c5cccs5)c34)CC2)cc1	0	13µM	23.1µM	0	0	16.4µM
CCN(C(=O)CSC1=Nc2ccccc2C2CC=NN12)C1CCS(=O)(=O)C1 (stereo unspecified)	0	?	0	0	0	?
COc1cccc(C(=O)NCC[N+](C)(C)C)c1	0	0	-	0	0	0
COc1cc(C(=O)NCCN2C(=O)S/C(=C\c3ccc(F)cc3)C2=O)ccc1OCC(=O)N1CCOCC1	0	16.4µM	0	0	?	14.6µM
O=C(Nc1ccccc1)Nc1ccc2ccccc2c1	0	0	?	0	0	0
CN(Cc1ccco1)C(=O)c1c[nH]c2ccc(S(=O)(=O)Nc3ccc4c(c3)OCCO4)cc2c1=O	0	0	0	0	0	0
O=C(c1ccccc1F)N1c2nc(-c3ccco3)nn2C2(CCCCC2)[C@@H]2CCCC[C@@H]21	-	?	-	-	-	18.4µM
COC(=O)c1ccc(/C=C/C(=O)c2ccc(OC)cc2)cc1	?	?	?	?	0	16µM
O=C(O)COc1ccc(OCCNC[C@@H](O)COc2ccccc2)cc1	-	0	-	-	-	0

Screening results (PubChem)
